# Assay results published in PubChem BioAssay.
# “And” between values parts separate entries of the source, which are not always exact repeats. Equal values may be shown once. Inconclusive results are not listed. The source made the active and inactive calls.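 Rule for the calls, unless noted: active = compounds whose cell count with miR-34 switched on is under 0.7 times the count with it off; inactive = the rest.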
# Key:
# [1] = viability loss with induced miR-34 in A549 – imaging, A549 dox-inducible miR-34, nuclei and caspase counts, primary screen (AID 1347080); conditions: A549 miR-34 inducible, Hoechst nuclei count, 48 h
# [2] = growth inhibition of DIPG cells – cell-based, MIPE5.0 library, qHTS (AID 1347068; cut-off not given, nearly all actives have IC50 up to about 30 µM); conditions: SU-DIPG-XXV viability
# [3] = stronger effect = lower value, cell number ratio, induced over uninduced
# [4] = measured here: relative caspase fold change +Dox/-Dox
# [5] = measured here: total cells with miR-34 induction, stronger effect = lower value
# [6] = measured here: total cells without miR-34 induction
SMILES,"fold change [1, 3]","fold change [1, 4]","cell count [1, 5]","cell count [1, 6]",outcome [2]
CCCCCC/C=C/C=C\CCCCCCCC(=O)O,0.985 (inactive),0.691,5840,5920,
O=C(Nc1cccc(C(F)(F)F)c1)c1cccc2cc(Oc3cc(CO)ncn3)ccc12,,,,,inactive
C=C1C[C@@H](O)[C@H](/C=C/[C@@H](O)C(C)(C)CCCC)[C@H]1C/C=C\CCCC(=O)O,0.979 (inactive) and 0.901 (inactive),1.17 and 1.12,6150 and 5990,6290 and 6650,
CCCCC[C@H](O)/C=C/[C@@H]1[C@@H](C/C=C\CCCC(=O)OC(C)C)[C@@H](O)C[C@H]1O,0.994 (inactive),1.14,5380,5420,
CCCCC[C@@H](O)CC[C@H]1[C@H](O)CC(=O)[C@@H]1CCCCCCC(=O)O,0.971 (inactive),1.47,5350,5510,
O=C(O)c1ccccc1-c1ccc(/C=c2\sc3nc4cc(Br)cnc4n3c2=O)o1,,,,,inactive
C#CCCC[C@@H](O)CCCCCCCCCCC(=O)O,0.902 (inactive),1.14,5310,5890,
CCCCc1ccc(N=CNO)c(C)c1,1.01 (inactive),0.762,6020,5950,
O=C(O)COc1ccc(C(=O)c2cccs2)c(Cl)c1Cl,0.964 (inactive),0.701,5800,6010,
CC#CCC(C)C(=O)/C=C/[C@@H]1[C@H]2C/C(=C/CCCC(=O)O)C[C@H]2C[C@H]1O (stereo not given in full),0.968 (inactive),3.57,5500,5680,
O=Cc1cccc2[nH]ccc12,1.14 (inactive),0.821,6070,5350,
CCCCC[C@H](O)/C=C/[C@H]1C(=O)C[C@H](O)[C@@H]1CCCCCCCO,1.14 (inactive),1.46,5820,5120,
CCCCC[C@H](O)/C=C/[C@H]1C(=O)C[C@H](O)[C@@H]1C/C=C\CCCC(=O)OCC(O)CO (stereo not given in full),1.06 (inactive),1.71,6090,5740,
CC(C)CC[C@@H](O)[C@@H](C)C1CCC2C3CC=C4C[C@@H](O)CC[C@]4(C)C3CC[C@@]21C (stereo not given in full),0.933 (inactive),1.03,5170,5530,
CC/C=C\C/C=C\C/C=C\C/C=C\C/C=C\CCCC(=O)O[C@H](COCCCCCCCCCCCCCCCC)COP(=O)([O-])OCC[N+](C)(C)C,0.886 (inactive),1.31,5330,6010,
CC(C)CCCCCCC/C=C/C(=O)O,0.859 (inactive),0.582,5080,5910,
CCCC[C@H](C)C[C@H](O)/C=C/[C@H]1[C@H](O)CC(=O)[C@@H]1CCCCC(CC(=O)O)OC (stereo not given in full),0.949 (inactive),0.824,5200,5480,
CCCC[C@H](C)C[C@H](O)/C=C/[C@H]1[C@H](O)CC(=O)[C@@H]1CCCC/C=C/C(=O)O,0.92 (inactive),1.29,5710,6200,
NC(=Nc1ccc(F)cc1)NO,1.01 (inactive),1.07,5540,5470,
CCCCC[C@H](O)/C=C/[C@@H]1C(C/C=C\CCCCN(C)C)[C@@H](O)C[C@H]1O (stereo not given in full),0.95 (inactive),1.02,5640,5940,
CCCCC[C@H](O)/C=C/[C@H]1[C@H](O)CC(=O)[C@H]1C/C=C\CCCC(=O)OC(C)C,0.953 (inactive),1.45,5550,5820,
CCCCC/C=C\C/C=C\C/C=C\C/C=C\CCCC(=O)OCC(O)CO (stereo not given),0.924 (inactive),0.738,4970,5380,
O=C(CCc1ccc(O)c(O)c1)N[C@@H](CC(=O)OCc1ccccc1)C(=O)OCc1ccccc1,1.01 (inactive),0.94,6350,6270,
CCCCCCCC/C=C\CCCCCCCCCCCC(=O)O,1.01 (inactive),0.826,6030,5990,
CCCCC/C=C\C/C=C\C/C=C\C/C=C\CCCCNC(=O)c1ccc(O)cc1,0.937 (inactive),0.908,5740,6120,
COc1ccc(C[C@H](N)C(=O)N[C@H]2[C@@H](O)[C@H](n3cnc4c(N(C)C)ncnc43)O[C@@H]2O)cc1,0.887 (inactive),1.17,1130,1270,
C/C=C/C[C@@H](C)[C@@H](O)[C@H]1C(=O)N[C@@H](CC)C(=O)N(C)CC(=O)N(C)[C@@H](CC(C)C)C(=O)N[C@@H](C(C)C)C(=O)N(C)[C@@H](CC(C)C)C(=O)N[C@@H](C)C(=O)NC(C)C(=O)N(C)[C@@H](CC(C)C)C(=O)N(C)[C@@H](CC(C)C)C(=O)N(C)[C@@H](C(C)C)C(=O)N1C (stereo not given in full),1.02 (inactive),1.6,2270,2230,
CS(=O)(=O)NC(=O)CCCCCCCCCC=C(Br)Br,0.853 (inactive),1.19,4860,5700,
Cc1ccccc1C#Cc1ccc(CCC(=O)O)cc1,1.11 (inactive),1.21,6610,5930,
